The source of these data is PubChem BioAssay (NCI).

The structures appear in SMILES notation. Compounds without any hit were thinned out: in the full panel of roughly 83,000, 20% have a hit.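 Single-dose data. Exposure time 48 hours. Values below 10 considered active.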 A number with no mark means an inactive call. Active and inactive are the calls of the source.

Common to all, as to assay: NCI-60 one-dose screen, 48 h (100 = growth as untreated, 0 = no growth, -100 = all killed)
Details in all cases: 10 µM unless noted

The test system of assay [1] is HCT-15 colon.
Assay [2] concerns HT29 colon.
For assay [3], the system named is SNB-75 CNS.
The test system of assay [4] is SNB-19 CNS.
Assay [5] deals with U251 CNS.
In assay [6] the test system is PC-3 prostate.
Assay [7] relates to SK-MEL-5 melanoma.
Assay [8] relates to UACC-62 melanoma.
Assay [9] deals with LOX IMVI melanoma.
Assay [10] relates to SK-MEL-28 melanoma.

With `O=C(NCc1ccc(F)cc1)C1CN(c2ccc(Cl)cc2)N(c2ccc(Cl)cc2)C1=O` (stereo not drawn), the growth in assay [1] is 45.1%; in assay [2], 25.6%; in [3] it was 36.7%; in [4], 78.1%; in assay [5] it was 56.6%; in assay [6], 61.9%. In addition, the growth is 52.9% in assay [7], 42% in assay [8], 72.3% in [9] and 74.9% in [10].
For the compound `CN1CCN(c2ccc3nc(-c4ccc5nc(-c6ccc(C(F)(F)F)cc6)[nH]c5c4)[nH]c3c2)CC1`, the growth in assay [1] is 80.4%; in assay [2], 29.2%; in assay [3], 29.6%; in [4], 74.2%; in [5], 34.7%; in assay [6], 30.2%. Moreover, the growth is 44.2% in assay [7], 67.5% in assay [8], -85.8% (active) in assay [9] and 63.2% in assay [10].
Regarding `c1ccc2c(c1)oc1cc3c(cc12)nnc1cccn13`, the growth in [1] is 104%; in assay [2] it was 103%; in assay [3] it was 91.7%; in assay [4], 108%; in assay [5] it was 97.2%; in assay [6] it was 100%. For the same compound, the growth in assay [7] is 98.2%; in [8], 106%; in assay [9] it was 112%; in [10] it was 116%.
With `CN1CCN(CCCn2c3c(sc4ncccc43)c(=O)n3nnc(-c4ccccc4)c23)CC1`, the growth in [1] is -40.1% (active); in assay [2], -46.2% (active); in assay [3], 73.8%; in assay [4], 5.98% (active); in [5] it was -80.8% (active); in assay [6], -3.82% (active). Further, the growth is -98% (active) in assay [7], 91% in assay [8], -96% (active) in [9] and 111% in assay [10].
As to `O=[N+]([O-])c1ccc2nc(N/N=C/c3ccc(O)cc3)sc2c1`, the growth is 53.4% in assay [1]; 78% in assay [2]; 73.7% in assay [3]; 77.9% in [4]; 45.9% in assay [5]; 38.4% in [6]. Further, the growth is 58.1% in assay [7], 81.7% in assay [8], 49.7% in assay [9] and 89% in [10].
Turning to `COc1cc(-c2ccc3cc(OC)c(OC)c(OC)c3c2)cc(OC)c1OC`, the growth in [1] was 42.8%; in assay [2], 32.6%; in [3], 49.1%; in [4], 85.4%; in assay [5] it was 69%; in [6], 49.5%. For the same compound, the results for the growth in [8] and in assay [9] were 68.1% and 62.8%, respectively.
For the compound `O=C(c1ccc2ncc(-c3nc(NC4CC4)ncc3F)n2c1)N1CCOCC1`, the growth was 23.8% in assay [1]; 26.4% in assay [2]; -21.6% (active) in [3]; 45.8% in [4]; 28.6% in assay [5]; 52.6% in assay [6]. Besides, the growth in assay [7] was -51.8% (active); in assay [8] it was 16.9%; in assay [9], -0.283% (active); in assay [10], 45.4%.
Regarding `O=C1c2ccccc2-c2cn(Cc3ccccc3)c3cccc(c23)C1c1cccnc1` (stereo not drawn), the growth in [1] was 31.2%; in assay [2], 4.25% (active); in assay [3], 23.2%; in assay [4] it was 54%; in [5] it was 25%; in [6] it was 55.4%. Also, the growth was 21.7% in assay [7], 47.3% in assay [8], 57.4% in assay [9] and 53.9% in [10].
Consider `COc1ccc(-c2nc3sc(C)nn3c2-c2nc3cc(C)c(C)cc3[nH]2)cc1`, for which the growth in assay [1] was 80.6%; in assay [2], 99.2%; in assay [3], 87.1%; in assay [4], 110%; in [5] it was 103%; in assay [6], 86%. Moreover, the growth in [7] is 93%; in assay [8], 88.5%; in [9] it was 94.8%; in assay [10] it was 96%.
For `CCC(C)[C@H]1O[C@]2(CC[C@@H]1C)C[C@@H]1C[C@@H](C/C=C(\C)[C@@H](OC3C[C@H](OC)C(O[C@H]4C[C@H](OC)[C@@H](O)[C@H](C)O4)[C@H](C)O3)[C@@H](C)/C=C/C=C3\CO[C@@H]4[C@H](O)C(C)=C[C@@H](C(=O)O1)[C@]34O)O2` (stereo partly drawn), the growth is 8.26% (active) in assay [1]; 4.41% (active) in assay [2]; -0.276% (active) in assay [3]; 33.1% in assay [4]; 31.5% in [5]; 1.52% (active) in assay [6]. In addition, the growth in assay [7] is -85.4% (active); in [8], 18.4%; in assay [9], -83.1% (active); in assay [10], -16.6% (active).
Take `CS(=O)(=O)Nc1cccc(C(=O)NCc2ccc(N3CCOCC3)cc2)c1`: the growth was 104% in assay [1]; 95% in assay [2]; 68.2% in [3]; 108% in assay [4]; 107% in assay [5]; 104% in assay [6]. Besides, the growth in assay [7] was 98.9%; in assay [8] it was 113%; in assay [9], 99.8%; in assay [10], 107%.
As to `Cc1ccc(S(=O)(=O)N2C/C(=C\c3cc(F)cc(F)c3)C(=O)/C(=C/c3cc(F)cc(F)c3)C2)cc1`, the growth in assay [1] was -31.6% (active); in [2] it was -48.7% (active); in [3] it was -41.6% (active); in [4], -61.7% (active); in assay [5] it was -97.9% (active); in assay [6] it was -60.3% (active). Besides, the growth is -59.6% (active) in [7], -91.1% (active) in assay [8], -94.5% (active) in [9] and -80.1% (active) in assay [10].
Take `CN1CCN(C(=O)OCCOCCOC(=O)N2CCN(C)CC2)CC1`: the growth in [1] was 96.3%; in assay [2], 101%; in [3], 80.8%; in assay [4], 104%; in assay [5], 103%; in assay [6], 90.1%. Also, the growth in assay [7] is 104%; in assay [8], 102%; in assay [9], 90.9%; in assay [10] it was 105%.
